Results published in PubChem BioAssay AID651871 (Sanford-Burnham Center for Chemical Genomics, 2012).

test system: HL-1; assay: cardiomyocyte survival under oxidative or metabolic stress – cell-based, panel, H9c2 and HL-1, ATP luminescence, set 2, SAR follow-up (AID 651871); details: H9c2/HL-1 cardiomyocytes, 2-deoxyglucose stress, with 2-deoxyglucose, run 16, at 79 µM (top of the series);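 also: cells exposed to stressor for 2 h before ATP readout; reference of the scale not given here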

Row | Structure (SMILES) | activity (protection/inhibition)
1 | COc1ccc2nc(-c3cc(OC)c(OC)c(OC)c3)cc(C(=O)NCC(=O)Nc3ccc(C(C)=O)cc3)c2c1 | 84.4%
2 | CCOC(=O)c1cccc(NC(=O)CNC(=O)c2cc(-c3cc(OC)c(OC)c(OC)c3)nc3ccccc23)c1 | 130%
3 | COc1ccc2c(c1OC)C(=O)N1c3ccccc3C(=O)N(Cc3cccc(Cl)c3Cl)C21 (stereo not drawn) | -9.37%
